Laboratory results as given in PubChem BioAssay (Tox21).
Inconclusive results are not listed. Unmarked numbers belong to inactive results. Calls come from the whole dose curve; as a rule, active = well fitted activation curve with a large enough effect in the signal ratio in the repeat runs (not every such curve was filed as active); inconclusive = weak or mixed curves, or effect the other way; inactive = flat fitted curve, though single readings scatter; the % refers to the signal ratio.

What follows are molecules tested against Estrogen receptor beta (Homo sapiens) (UniProt Q92731) (assay: qHTS assay to identify small molecule agonists of the estrogen receptor beta (ER-beta) signaling pathway (AID 1259377)). Details: ER-beta-UAS-bla HEK293T, beta-lactamase FRET ratio, 16 h; series mostly up to 92.4 µM; activation: at the top concentration.
Source text: U.S. Tox21 Program National Center for Advancing Translational Sciences [NCATS] NIH Chemical Genomics Center [NCGC] U.S. Environmental Protection Agency [EPA] National Institutes of Environmental Health Sciences [NIEHS] National Toxicology Program [NTP] U.S. Food and Drug Administration [FDA] Tox21 Assay Overview: Estrogen receptor (ER), a nuclear hormone receptor, plays an important role in development, metabolic homeostasis and reproduction. Two subtypes of ER, ER-alpha and ER-beta, have similar expression patterns with some uniqueness in both types. Endocrine disrupting chemicals (EDCs) and their interactions with steroid hormone receptors like ER causes disruption of normal endocrine function. To identify the compounds that activate ER signaling, an ER beta-UAS-bla GripTite cell line (Life technologies, Madison, WI, USA) containing a beta-lactamase reporter gene under the control of an Upstream Activator Sequence (UAS) was used to screen Tox21 10K compound library.
Tox21 Assay Protocol Summary: ER-beta-UAS-bla HEK293T cells were dispensed at 2,000 cells/5 uL of assay medium containing 2% charcoal stripped FBS per well into black wall/clear-bottom 1536-well plates using a Multidrop Combi (ThermoFisher Scientific, Waltham, MA) dispenser. After the assay plates were incubated at a 37C and 5% CO2 for 6 hr, 23 nL of compounds dissolved in DMSO, positive controls or DMSO only was transferred to the assay plate by a Pintool station (Kalypsys, San Diego, CA). The plates were incubated at 37C and 5% CO2 for 16 hr. Then 1 uL of LiveBLAzerTM B/G FRET substrate was added using a BioRAPTR FRD (Flying Reagent Dispenser, Aurora Discovery, San Diego, CA). After the plates were incubated at room temperature for 2 hours, fluorescence intensity was measured by an Envision plate reader (PerkinElmer, Shelton, CT).
% is set by controls: 0 for no effect and ±100 for the full control effect.

Chain of Estrogen receptor beta (Homo sapiens) (Q92731 whole entry, looked up): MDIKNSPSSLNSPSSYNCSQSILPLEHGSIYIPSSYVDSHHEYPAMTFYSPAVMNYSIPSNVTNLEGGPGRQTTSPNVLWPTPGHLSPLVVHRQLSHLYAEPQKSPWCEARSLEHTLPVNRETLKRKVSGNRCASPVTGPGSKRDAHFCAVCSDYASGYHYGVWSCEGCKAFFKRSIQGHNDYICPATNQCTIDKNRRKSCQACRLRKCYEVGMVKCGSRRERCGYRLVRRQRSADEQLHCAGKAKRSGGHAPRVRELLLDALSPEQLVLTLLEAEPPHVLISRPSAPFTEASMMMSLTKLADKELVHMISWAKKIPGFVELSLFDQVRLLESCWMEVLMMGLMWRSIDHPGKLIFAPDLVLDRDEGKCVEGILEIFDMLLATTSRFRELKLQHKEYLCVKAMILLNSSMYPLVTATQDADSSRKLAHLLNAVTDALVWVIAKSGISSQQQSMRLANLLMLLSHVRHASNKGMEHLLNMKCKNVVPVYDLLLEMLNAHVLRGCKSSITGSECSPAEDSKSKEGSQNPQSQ

Point of comparison: `BrCCOc1ccccc1`, “activation” value 1.52%. Against it:
- CCc1ccc(CC)cc1 — higher, 2.44%
- CN(C)c1ccncc1 — lower, -0.111%
- C=C(C)C(=O)OCCOC1CC2CC1C1C=CCC21 (stereo not given) — lower, 0.664%
- CCCC(C)C(O)CC (stereo not given) — lower, -0.691%
- CC(C)(C)OC=O — lower, 0.299%
- COC(=O)/C=C(\C)CCC=C(C)C — higher, 9.45%
- O=C(O)COc1ccc2ccccc2c1 — lower, -4.65%
- CCCCCCCCCCCC(C)=O — higher, 3.73%
- O=C[C@@H](O)[C@H](O)[C@H](O)CO — higher, 4.68%
- CC(C)OCCO — higher, 5.78%
- CCCCN(CCCC)CCCCCCN(CCCC)CCCC — lower, -1.19%
- O=S(=O)(O)CC(O)CCl (stereo not given) — lower, 0.33%
- CCCCCCCCCCCCCCBr — lower, -0.17%
- CC(C)CC(O)Cc1ccccc1 (stereo not given) — higher, 10%
- CCCCCCCCC1CO1 (stereo not given) — lower, -0.266%
- Cc1ccc(O)c([N+](=O)[O-])c1 — lower, -1.04%
- CCCCC(CC)COC(=O)CC#N (stereo not given) — lower, 0.059%
- C/C=C(\C)C(=O)OC/C=C(\C)CCC=C(C)C — lower, 1.29%
- Clc1cc(Cl)c(Cl)c(Cl)c1Cl — lower, -1.36%
- CCC(C)SSC(C)CC (stereo not given) — higher, 6.19%
- CCCCC(CC)CCC(CC(C)C)OS(=O)(=O)O (stereo not given) — higher, 5.32%
- CC(C)c1cc(C(C)C)cc(C(C)C)c1 — lower, -0.362%
- CCOCCOCCOC(C)=O — lower, 0.883%
- CCCC(=O)C(CC)Sc1ccoc1C (stereo not given) — lower, -0.284%
- Cc1cc(O)c(Cl)cc1C — higher, 7.77%

Point of comparison: `CCCCN=C(N)N=C(N)N`, “activation” value 0.478% [at 42.5 µM]. Against it:
- C[C@@H]1CCC[C@H](C)N1CCCC(O)(c1ccccc1)c1ccccn1 (stereo not given in full) — lower, -0.0072% [at 42.5 µM]
- CCCc1ncc(C(=O)O)s1 — lower, -0.136% [at 42.5 µM]
- CN(C)CCc1c[nH]c2ccc(CS(=O)(=O)N3CCCC3)cc12 — lower, 0.37% [at 42.5 µM]
- CC[C@@]1(c2ccccc2)NC(=O)N(C)C1=O — higher, 2.09% [at 42.5 µM]
- CCN1CCN(C(=O)N[C@@H](C(=O)N[C@@H]2C(=O)N3C(C(=O)O)=C(CSc4nnnn4C)CS[C@H]23)c2ccc(O)cc2)C(=O)C1=O — lower, -0.888% [at 42.5 µM]
- CC(C)(Sc1cc(C(C)(C)C)c(O)c(C(C)(C)C)c1)Sc1cc(C(C)(C)C)c(O)c(C(C)(C)C)c1 — lower, -0.609% [at 42.5 µM]
- CCCCCCCCCCCCCCCC/C=C/C1CC(=O)OC1=O (stereo not given) — higher, 2.27% [at 42.5 µM]
- COC(=O)c1cc(Cl)c(NC(C)=O)cc1OC — higher, 2.52% [at 42.5 µM]
- O=C1CC2(CCCC2)CC(=O)N1CCNCC1COc2ccccc2O1 (stereo not given) — lower, -0.988% [at 42.5 µM]
- CN1C(CCl)Nc2cc(Cl)c(S(N)(=O)=O)cc2S1(=O)=O (stereo not given) — lower, -1.01% [at 42.5 µM]
- NCC1CCC(C(=O)Oc2ccc(CCC(=O)O)cc2)CC1 (stereo not given) — higher, 1.78% [at 42.5 µM]

`CCCCCCCCCCCCCCCCN(C)C` showed an activation of -2.39% [at 8.39 µM].

With `C[C@@H]1NC(=O)[C@@H](N)CNC(=O)[C@H](C2CCNC(N)=N2)NC(=O)/C(=C/NC(N)=O)NC(=O)[C@H](CNC(=O)C[C@@H](N)CCCN)NC1=O` (stereo not given in full) the activation was 1.61% [at 0.348 µM].
